Compound activity as filed in PubChem BioAssay.
Rows were chosen to be rich in hits. Some 28% of all compounds tested hit in one or more screens of this group.
CYP2C9 act: CYP2C9 (human) activation; actives 1.4% (n = 96,000); activation factor at 5 µM; recombinant CYP2C9, luciferin-H conversion, luminescence; active compounds read high; factor 1 = untreated enzyme, 0 = blocked;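 active means activation factor of 2 or more for CYP2C9 at a 5 µM dose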;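 further: 0 = sulfaphenazole-blocked wells and 1 = vehicle-only wells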
Plk1 PBD FP: inhibitors of human Plk1 polo box domain binding. P53350. Plk1 PBD phosphopeptide binding, fluorescence polarization. inhibition, %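 (tested at about 20 µM)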. actives 0.13% (n = 97,000). AID 693; in the data active means inhibition above about 34%, passing the limit was not always enough
CYP2C9 inhib: blocks human cytochrome P450 2C9 | P11712 | CYP2C9 Supersomes, luciferin-H conversion, luminescence | inhibition, % at 5 µM | actives 20% (n = 96,000);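 active means blocking of liver enzyme CYP2C9 beyond about 50% at 5 µM, limit read from the data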
CYP2C19 inh: inhibitors of human CYP2C19; inhibition, % at 5 µM; P33261; actives 21% (n = 96,000); CYP2C19 Supersomes, luciferin-H EGE luminescence, 30 min;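 active means CYP2C19 inhibition above a set limit at 5 µM in the primary screen, cut at about 50% in these data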;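 further: plate controls were negative control wells for no effect and 2.5 mM tranylcypromine positive control for full effect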
Target sequence (P33261 whole entry, looked up): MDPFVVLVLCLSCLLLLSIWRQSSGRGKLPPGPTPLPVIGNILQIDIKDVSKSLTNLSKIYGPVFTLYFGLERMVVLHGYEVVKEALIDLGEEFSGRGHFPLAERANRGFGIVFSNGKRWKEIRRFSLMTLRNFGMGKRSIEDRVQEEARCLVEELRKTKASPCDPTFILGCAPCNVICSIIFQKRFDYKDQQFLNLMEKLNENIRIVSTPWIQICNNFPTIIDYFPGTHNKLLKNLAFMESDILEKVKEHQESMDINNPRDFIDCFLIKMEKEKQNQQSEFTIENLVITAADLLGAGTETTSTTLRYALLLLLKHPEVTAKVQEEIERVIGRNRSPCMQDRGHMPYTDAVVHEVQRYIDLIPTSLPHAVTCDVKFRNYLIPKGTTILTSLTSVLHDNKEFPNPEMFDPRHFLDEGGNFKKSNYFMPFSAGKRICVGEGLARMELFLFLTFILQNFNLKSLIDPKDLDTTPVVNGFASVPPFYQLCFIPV
PLK1 inh: PLK1 (human) kinase inhibition. P53350. recombinant PLK1 kinase, TR-FRET peptide phosphorylation. inhibition, % at 10 µM. actives 0.53% (n = 97,000);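 active means inhibition of 50% or more in the single-concentration screen; inactive means inhibition below 50%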;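 further: 0% = DMSO max control and 100% = H-89 dihydrochloride min control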
CYP2C19 act: cytochrome P450 2C19 (human) activation; activation factor at 5 µM; P33261; recombinant CYP2C19, luciferin-H EGE luminescence; active compounds read high; 0 = fully inhibited enzyme, 1 = untreated enzyme; 96,000 tested, under 10 active; AID 1025;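 active means activation factor of at least 2 at 5 µM in the primary screen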;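 further: 0 = wells with 2.5 mM tranylcypromine and 1 = vehicle-only wells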
The depositor's hits bear a star; . = no result shown.

SMILES | CYP2C9 act | Plk1 PBD FP | CYP2C9 inhib | CYP2C19 inh | PLK1 inh | CYP2C19 act
N#Cc1ccc(-c2cccnc2)nc1SCc1ccc(Cl)cc1Cl | 0.4 | 6 | 56* | 18 | -7 | 0.8
CC1N/C(=C\C(=O)c2ccccc2)N(O)C1(C)C (configuration not stated) | 0.7 | 6 | 30 | 44 | -4 | 0.6
Cc1ccc(S(=O)(=O)CCc2nc3ccccc3n2CCC#N)cc1 | 1 | -24 | -2 | 51* | 3 | 0.5
O=C(COc1ccccc1)N1CCN(c2ncnc3c2cnn3-c2ccccc2)CC1 | 0.3 | 10 | 71* | 80* | 1 | 0.2
CCOC(=O)c1c(C)oc2ccc(O)c(CN3CCCCC3)c12 | 1.1 | -10 | -7 | -2 | -5 | 1
CCOC(=O)c1sc(NC(=O)C2CCCO2)c(C(=O)OC)c1C (configuration not stated) | . | 2 | . | . | -4 | .
CC(C)(C)n1nc2c(c1NC(=O)COc1ccc(Cl)cc1)CSC2 | 0.1 | -13 | 86* | 67* | -3 | 0.3
O=C(NC1CCCCC1)C1CCCN(S(=O)(=O)c2cnc[nH]2)C1 (configuration not stated) | 0.7 | -22 | 28 | 60* | -5 | 0.4
CCOC(=O)c1cccc(NC(=O)CSc2nnc(COc3ccc(Cl)cc3)o2)c1 | 0.7 | -18 | 34 | 5 | -5 | 0.9
Cc1ccc(N2CCN(C(=O)c3ccccc3F)CC2)c(C)c1 | 0.1 | -14 | 89* | 100* | -11 | 0
COc1cccc(N2CCN(CC(=O)Nc3nnc(-c4ccccc4)s3)CC2)c1 | 0.2 | 0 | 78* | 50* | -12 | 0.5
Cc1ccc(NC(=O)C2C(c3ccccc3)C2(Cl)Cl)c(C)c1 (configuration not stated) | 0.5 | -9 | 52* | 97* | -10 | 0
COc1ccccc1N(CC(=O)NC1CCCC1)C(=O)CCC(=O)Nc1cc(C)on1 | 0.3 | -6 | 65* | 63* | -1 | 0.4
CC(C)(C)OC(=O)N1CC(O)CC1C(=O)OCC(=O)c1ccc(Cl)cc1 (configuration not stated) | 0.8 | . | 22 | 55* | . | 0.5
O=C(CSc1ccc(Cl)cc1)N1CCOCC1 | 1.2 | 20 | -17 | 74* | -8 | 0.3
CCOC(=O)C1CCCN(S(=O)(=O)c2ccc(F)c(C(=O)Nc3ccc(F)c(F)c3)c2)C1 (configuration not stated) | 0.4 | -9 | 60* | 59* | 1 | 0.4
Clc1ccc(C(c2nnnn2C2CCCCC2)N(Cc2cccnc2)Cc2ccco2)cc1 (configuration not stated) | . | -4 | . | . | -5 | .
O=C(CSc1nnc(-c2ccco2)n1Cc1ccccc1)OC1CCCCC1 | 1.1 | -7 | -6 | 21 | -12 | 0.8
O=C(COc1ccc(Cl)cc1)NCCCn1ccnc1 | 0.1 | -7 | 90* | 99* | -8 | 0
Cc1ccc(-c2nnc(N(C)C(=O)c3cccnc3)s2)cn1 | 1 | -9 | 3 | 6 | -6 | 0.9
Cc1csc(NC(=O)C(CC(C)C)NS(=O)(=O)c2ccc3c(c2)oc(=O)n3C)n1 (configuration not stated) | 0.4 | 0 | 55* | 36 | -2 | 0.6
COc1ccc(C(=O)C2CCN(S(=O)(=O)c3ccc4c(c3)OCCO4)CC2)cc1 | 0.9 | 7 | 14 | 98* | -7 | 0
Cc1ccc(SCC(=O)NCCC2=CCCCC2)cc1 | 0.5 | -20 | 51* | 60* | -11 | 0.4
CCNS(=O)(=O)c1ccc(Br)c(OC)c1 | 2.2* | 8 | -116 | 29 | 2 | 0.7
CCN(CC)S(=O)(=O)c1ccc(F)c(C(=O)NCCC(C)C)c1 | . | -7 | . | . | 11 | .
SMILES | CYP2C9 act | Plk1 PBD FP | CYP2C9 inhib | CYP2C19 inh | PLK1 inh | CYP2C19 act
CCN1CCN(Cc2nc3c(c(=O)n(C)c(=O)n3C)n2C(C)C(C)=O)CC1 (configuration not stated) | 0.7 | -3 | 32 | 68* | 2 | 0.3
CC(/C=N/NC(=O)c1cc(C(C)(C)C)[nH]n1)=C\c1ccccc1 | 0.4 | 1 | 60* | 18 | -12 | 0.8
CN(C)c1ccc(NC(=O)CSc2nc3ccccc3c(=O)n2C2CCCCC2)cc1 | 0.3 | -1 | 69* | 24 | -12 | 0.8
CCCCCCOC(=O)C1=C(C)NC(=O)NC1c1ccc(O)cc1 (configuration not stated) | 0.2 | -7 | 81* | 70* | 0 | 0.3
O=C(CN1C(=O)COc2ccccc21)c1cccc(Cl)c1 | 0.1 | . | 93* | 99* | . | 0
COc1ccc(CN(C(=O)c2ccco2)c2ccc(C)cc2)cc1OC | 0.4 | -12 | 63* | 65* | -4 | 0.3
O=C(CN1CCN(c2ccc(F)cc2)CC1)Nc1ccc(F)c(F)c1 | 0.7 | -17 | 32 | 31 | -10 | 0.7
COc1ccc(Nc2nnc(SCc3cc(=O)n4ccsc4n3)s2)cc1 | 0.6 | 5 | 41 | 49 | -6 | 0.5
CC1=Nc2ncnn2C(c2ccccc2)/C1=N\O (configuration not stated) | 0.9 | 17 | 8 | 9 | -12 | 0.9
CCOC(=O)N1CCN(CC(=O)N2c3ccccc3CC2C)CC1 (configuration not stated) | 1.1 | -26 | -12 | 4 | -3 | 1
O=C(O)C1CCCCC1C(=O)Nc1nccs1 (configuration not stated) | 1 | 27 | 1 | -6 | -6 | 1.1
Cc1ccc2cccc(NC(=S)NC(=O)c3ccccc3)c2n1 | 2.7* | -17 | -168 | 16 | -7 | 0.8
Cc1cccc(-c2noc(CN(C(=O)c3ccc4c(c3)OCO4)C(C)C)n2)c1 | 0.6 | 6 | 37 | 6 | -6 | 0.9
O=C(CCCCCN1C(=O)c2ccccc2C1=O)NCc1ccccn1 | 1 | -16 | 0 | -2 | 0 | 1
O=C(C1CCCCN1S(=O)(=O)c1ccccc1)N1CCN(C(c2ccccc2)c2ccccc2)CC1 (configuration not stated) | 0.6 | -1 | 39 | 23 | -7 | 0.8
O=C(Nc1ccccc1)N(CCN1CCOCC1)Cc1cccc(Cl)c1 | 0.2 | -19 | 84* | 79* | -5 | 0.2
Cc1ccc(-c2noc(C3CCN(S(=O)(=O)c4ccc5c(c4)OCCO5)CC3)n2)o1 | 1.2 | 11 | -20 | 5 | -4 | 0.9
CCOC(=O)c1c(C)[nH]c(C(=O)Nc2ccc3c(c2)OCO3)c1C | 0.7 | -3 | 34 | 86* | -7 | 0.1
COCCN1Cc2cccc(C(=O)NCc3ccccn3)c2C1=O | 0.9 | 13 | 14 | 43 | -1 | 0.6
COc1ccccc1NC(=O)CSc1nnc(C)n1Cc1ccccc1 | 1 | 16 | -3 | 52* | -7 | 0.5
COc1ccccc1CCNC(=O)C1CCCO1 (configuration not stated) | 1.2 | 10 | -17 | -4 | -7 | 1
CCCS(=O)(=O)n1nc(-c2ccc(Br)cc2)cc1N | 0.1 | . | 86* | 68* | . | 0.3
CCNc1nc(OCCNC(C)=O)nc(N(C)C)n1 | 1 | -12 | -1 | -2 | -5 | 1
CCOC(=O)CNC(=O)Cn1cnc2c(nnn2-c2ccc(C)cc2)c1=O | 1.2 | 13 | -16 | -9 | -4 | 1.1
